Shown are actives, neighbours in structure and some others; about 0.44% of the full set was active somewhere.
YopH PTP inh: YopH tyrosine phosphatase inhibitors, primary screen, biochemical, fluorescence Ex485/Em525; inhibition, % (no concentration beside the values); hit rate 0.16% among 140,000; in the data active means inhibition above about 50%
RmlC RmlD mix: RmlC and RmlD coupled enzyme inhibitors, primary screen, biochemical, 384-well, compound mixtures, retest; RmlC/RmlD coupled enzyme inhibition, 384-well mixture HTS; hit rate 0.39% among 110,000; AID 1532, 2009; inhibition, % at 5.5 µM; in the data active means inhibition above about 30%, passing the limit was not always enough; inconclusive means no clear call, values can overlap the other calls
RmlCD artifact: counter-screen for RmlC/RmlD inhibitors: fluorescence artifact, dose response, artefact control, biochemical; RmlC/RmlD assay fluorescence artifact counter-screen; AID 1696, 2009; hit rate 96% among 360; calls only; shares compounds with RmlC RmlD mix; call rule not given here;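 further: compound alone with no enzyme and no substrates present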
* marks the source's active call; other numbers are inactive results.

Results for Cn1c(C(=O)NCc2ccccn2)cc2c(=O)n3ccccc3nc21 ?
YopH PTP inh: -26; RmlC RmlD mix: 96*; RmlCD artifact: active

Results for COCCNC(=O)c1c(N)n(-c2ccccc2)c2nc3ccccc3nc12 ?
YopH PTP inh: 1

How did O=C(Nc1ccc(Cl)cc1C(F)(F)F)c1ccccc1 do in these assays?
YopH PTP inh: -33

What do the screens show for `Cc1ccc(-c2nnc(SCC(=O)n3c4c(c5ccccc53)CCCC4)o2)cc1`?
YopH PTP inh: -17

How did CC(C)CNC(=O)c1ccccc1NC(=O)c1ccc(CSc2ccccc2)cc1 do in these assays?
YopH PTP inh: -9

Results for CC(C)(C)C1CCc2c(C(=O)NNC(=O)CCCC(=O)O)csc2C1 (stereo not drawn) ?
YopH PTP inh: -24

Results for O=C(OCC(=O)N1CCN(C(=O)c2ccco2)CC1)c1cc(-c2ccco2)nc2ccccc12 ?
YopH PTP inh: -37; RmlC RmlD mix: 30*; RmlCD artifact: active

Results for O=C(Nc1ccccc1)C1=C[C@H](c2ccc(Br)cc2)C[C@H](OCc2ccc(CO)cc2)O1 ?
RmlC RmlD mix: 9

What do the screens show for `COC(=O)c1ccc(Oc2c(C)oc3c(CN4CCN(C)CC4)c(O)ccc3c2=O)cc1`?
YopH PTP inh: -35; RmlC RmlD mix: 40*; RmlCD artifact: active

How did COc1ccc(OC)c(NC(=O)c2cc(-c3ccc(C)cc3O)n[nH]2)c1 do in these assays?
YopH PTP inh: 92*; RmlC RmlD mix: 2

What do the screens show for `Cc1ccc(NC(=S)C2=C(O)c3ccccc3N(C)S2(=O)=O)cc1`?
YopH PTP inh: -46; RmlC RmlD mix: -1

Results for Cc1ccc2nc3c(cc(C#N)c(=O)n3CC3CCCO3)c(=O)n2c1 (stereo not drawn) ?
YopH PTP inh: -39; RmlC RmlD mix: 105*; RmlCD artifact: active

How did COC(=O)c1cc(=O)c2cccc(OC)c2[nH]1 do in these assays?
RmlCD artifact: inactive

How did O=C(Nc1cnc2ccccn2c1=O)c1ccc(Cl)cc1 do in these assays?
YopH PTP inh: -6; RmlC RmlD mix: -10

How did COc1ccc(-c2cc(C(F)(F)F)n3nc(C(=O)N(C)Cc4ccccc4)cc3n2)cc1OC do in these assays?
RmlCD artifact: active

What do the screens show for `COc1cc(NC(=O)c2ccco2)c(OC)cc1NC(=O)c1cc(OC)c(OC)c(OC)c1`?
YopH PTP inh: -8; RmlC RmlD mix: 2

Results for Cc1ccc(S(=O)(=O)NC(N)=NCCc2ccc(Cl)cc2)cc1C ?
YopH PTP inh: -27

Results for Cc1nc(SCC(=O)CC(=O)OC(C)C)c(C#N)c(C)c1C ?
YopH PTP inh: -1; RmlC RmlD mix: 4

What do the screens show for `COc1ccccc1CNC(=O)c1c(N)n(CCCN2CCOCC2)c2nc3ccccc3nc12`?
YopH PTP inh: -12

Results for O=C(CSc1nc(N2CCCCC2)nc(N2CCCCC2)n1)NC1CCCCC1 ?
YopH PTP inh: -27

What do the screens show for `CC(C)c1cc(NCCCN2CCOCC2)n2c(nc3ccccc32)c1C#N`?
YopH PTP inh: -37; RmlC RmlD mix: 45*; RmlCD artifact: active

Results for CCOc1cc(NC(=O)c2ccco2)c(OCC)cc1NC(=O)c1cc(OC)c(OC)c(OC)c1 ?
YopH PTP inh: -24; RmlC RmlD mix: active; RmlCD artifact: active

Results for COCCN(CCOC)Cc1c(O)ccc2c3c(c(=O)oc12)CCC3 ?
YopH PTP inh: -42; RmlC RmlD mix: 158

Results for CC(=O)Nc1ccc(-c2nnc(SCC(=O)n3c4c(c5ccccc53)CCCC4)n2C)cc1 ?
YopH PTP inh: 75*; RmlC RmlD mix: -5

How did CCSC1=N/C(=C/c2ccsc2)C(=O)N1c1ccccc1 do in these assays?
YopH PTP inh: -7

Results for CN(C)Cc1c(O)ccc2c3c(c(=O)oc12)CCCCC3 ?
YopH PTP inh: -30; RmlC RmlD mix: 117*; RmlCD artifact: active

What do the screens show for `CC(=O)c1ccc(NC(=O)C2(c3ccccc3)CCOCC2)cc1`?
YopH PTP inh: -6; RmlC RmlD mix: 12

Results for CCCc1c2ccccc2nc2ccccc12 ?
YopH PTP inh: -19

Results for CCOC(=O)c1cc(C(=O)OCC)c2ccccn2c1=O ?
YopH PTP inh: 1; RmlC RmlD mix: 71*; RmlCD artifact: active

What do the screens show for `COc1cc(-c2cc(C(=O)O)c3cc4c(cc3n2)OCCO4)cc(OC)c1OC`?
YopH PTP inh: -17; RmlC RmlD mix: 6

What do the screens show for `Cc1ccc(NC2=C(N3CCCCC3)C(=O)c3ccccc3C2=O)cc1`?
YopH PTP inh: 76*; RmlC RmlD mix: 4

Results for COc1cc2[nH]c(=O)n(CCC(=O)N3CC=C(c4ccccc4)CC3)c(=O)c2cc1OC ?
YopH PTP inh: -26; RmlC RmlD mix: -14

Results for COc1ccc(N2C(=O)[C@@H]3[C@H](C2=O)[C@H]2c4ccccc4C=CN2[C@@H]3C(C)=O)cc1 ?
YopH PTP inh: 61*

Results for COc1ccc(NS(=O)(=O)c2ccc(N3CCCC3)c(NC(=S)Nc3cccc(S(=O)(=O)N(C)C)c3)c2)cc1 ?
YopH PTP inh: -11

Results for CC(=O)Nc1nonc1NC(C)=O ?
YopH PTP inh: -5; RmlC RmlD mix: -9

What do the screens show for `COC1=C(Nc2ccc(C)cc2)C(=O)c2ccccc2C1=O`?
YopH PTP inh: -2

Results for COC(=O)C1CCN(C(=O)COC(=O)CCc2nc3ccccc3c(=O)[nH]2)CC1 ?
YopH PTP inh: -30

How did COc1ccccc1NC1=C(N2CCCCC2)C(=O)c2ccccc2C1=O do in these assays?
YopH PTP inh: 90*

What do the screens show for `CC[C@@H](CO)NC(=O)[C@@H]1C=C2c3cccc4c3c(cn4C)C[C@H]2N(C)C1`?
YopH PTP inh: 64*; RmlC RmlD mix: 19

What do the screens show for `CCCCCn1c(NC(=O)c2ccco2)c(C(=O)OCC)c2nc3ccccc3nc21`?
YopH PTP inh: 22

Results for C=CCOc1ccc(C2OC34CCCCC3C(C#N)(C#N)C2(C#N)C(=N)O4)cc1 (stereo not drawn) ?
YopH PTP inh: -19; RmlC RmlD mix: 60*; RmlCD artifact: active

What do the screens show for `Cc1cc(NCCN2CCCCC2)n2c(nc3ccccc32)c1C#N`?
YopH PTP inh: 11

How did O=C(COC(=O)CNS(=O)(=O)c1ccc(F)c(F)c1F)Nc1ccc(OC(F)F)cc1 do in these assays?
YopH PTP inh: -36

How did COC(=O)N(NC(=O)C(O)(c1ccccc1)c1ccccc1)c1ccccc1 do in these assays?
YopH PTP inh: 18

What do the screens show for `Cc1ccc(-c2cc(C(=O)Nc3cc(C)ccc3C)[nH]n2)c(O)c1`?
YopH PTP inh: -21; RmlC RmlD mix: -12

How did O=C(Nc1sc2c(c1C(=O)NC1CC1)CCCCCC2)c1ccco1 do in these assays?
YopH PTP inh: -12; RmlC RmlD mix: active; RmlCD artifact: active

How did CCc1c(C)c2ccc(O)c(CN(C)C)c2oc1=O do in these assays?
YopH PTP inh: -30; RmlC RmlD mix: 131*; RmlCD artifact: active

Screening data deposited in PubChem BioAssay by several laboratories.
